± gives the standard deviation of the averaged measurements. Of roughly 6,500 targets only a part is listed; those with the largest changes were picked by preference.
Compound: Nc1ncnc2c1ncn2[C@@H]1O[C@H](COP(=O)(O)OP(=O)(O)OP(=O)(O)O)[C@@H](O)[C@H]1O [adenosine triphosphate]
Experiment: NP40-soluble protein abundance relative to vehicle (solubility fold change) (ratio); higher = more soluble protein in presence of ATP
Outline: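 Eight concentrations, 0.1 to 10 mM, were tested on Jurkat crude lysate for 10 min at room temperature and then 3 min at 37 °C, in three independent experiments. The lysate was solubilised with 0.8% NP40 and benzonase, ultracentrifuged, and the supernatant TMT-labelled for LC-MS/MS. Each value is the fold change against the detergent-processed vehicle in its own replicate, from vsn-normalised intensities.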

Chain of UniProt Q9NR46 (Q9NR46 whole entry, one chain of several): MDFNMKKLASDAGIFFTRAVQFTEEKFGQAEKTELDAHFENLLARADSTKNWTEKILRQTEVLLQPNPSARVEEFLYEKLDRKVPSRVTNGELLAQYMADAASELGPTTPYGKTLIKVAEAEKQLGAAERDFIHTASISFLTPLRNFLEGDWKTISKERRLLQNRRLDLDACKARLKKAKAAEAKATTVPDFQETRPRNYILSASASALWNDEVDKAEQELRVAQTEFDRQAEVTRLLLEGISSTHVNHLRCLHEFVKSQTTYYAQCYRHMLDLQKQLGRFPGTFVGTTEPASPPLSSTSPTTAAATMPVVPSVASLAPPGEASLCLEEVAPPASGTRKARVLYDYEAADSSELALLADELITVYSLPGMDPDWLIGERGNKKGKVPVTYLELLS
Chain of UniProt O43513 (O43513 whole entry): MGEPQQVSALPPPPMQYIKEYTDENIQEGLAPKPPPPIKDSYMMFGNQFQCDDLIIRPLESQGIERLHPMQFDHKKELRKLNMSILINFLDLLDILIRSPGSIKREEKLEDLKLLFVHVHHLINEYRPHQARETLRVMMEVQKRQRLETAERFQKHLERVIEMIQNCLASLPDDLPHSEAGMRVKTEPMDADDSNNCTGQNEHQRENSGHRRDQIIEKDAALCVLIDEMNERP
Chain of UniProt O00764 (O00764 whole entry): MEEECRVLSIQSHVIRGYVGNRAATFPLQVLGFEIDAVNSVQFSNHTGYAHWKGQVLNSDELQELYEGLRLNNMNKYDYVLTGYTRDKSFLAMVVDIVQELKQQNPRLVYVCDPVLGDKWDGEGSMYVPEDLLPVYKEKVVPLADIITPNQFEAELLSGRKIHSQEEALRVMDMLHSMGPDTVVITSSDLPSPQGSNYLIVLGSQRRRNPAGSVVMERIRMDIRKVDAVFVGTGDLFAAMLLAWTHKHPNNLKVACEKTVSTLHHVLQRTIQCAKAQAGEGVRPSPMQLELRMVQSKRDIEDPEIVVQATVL
Chain of UniProt Q6ZRP7 (Q6ZRP7 whole entry, one chain of several): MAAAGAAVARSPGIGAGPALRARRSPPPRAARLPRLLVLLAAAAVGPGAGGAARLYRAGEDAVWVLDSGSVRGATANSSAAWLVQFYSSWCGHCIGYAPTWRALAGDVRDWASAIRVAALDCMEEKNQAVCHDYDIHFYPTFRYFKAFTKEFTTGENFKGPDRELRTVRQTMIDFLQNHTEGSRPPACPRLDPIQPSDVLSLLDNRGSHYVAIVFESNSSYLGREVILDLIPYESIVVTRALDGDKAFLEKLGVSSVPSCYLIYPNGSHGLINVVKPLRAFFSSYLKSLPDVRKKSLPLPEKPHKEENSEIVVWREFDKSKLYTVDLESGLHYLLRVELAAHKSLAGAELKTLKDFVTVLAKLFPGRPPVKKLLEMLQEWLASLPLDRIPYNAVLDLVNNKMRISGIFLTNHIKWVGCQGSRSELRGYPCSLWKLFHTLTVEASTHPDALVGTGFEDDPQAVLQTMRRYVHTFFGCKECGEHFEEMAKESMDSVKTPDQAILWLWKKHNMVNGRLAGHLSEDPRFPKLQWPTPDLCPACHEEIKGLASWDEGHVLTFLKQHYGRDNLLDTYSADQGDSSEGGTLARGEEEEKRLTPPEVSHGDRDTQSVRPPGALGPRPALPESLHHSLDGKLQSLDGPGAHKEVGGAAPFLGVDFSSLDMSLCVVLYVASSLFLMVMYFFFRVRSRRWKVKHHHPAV
Chain of UniProt Q8NI36 (Q8NI36 whole entry, one chain of several): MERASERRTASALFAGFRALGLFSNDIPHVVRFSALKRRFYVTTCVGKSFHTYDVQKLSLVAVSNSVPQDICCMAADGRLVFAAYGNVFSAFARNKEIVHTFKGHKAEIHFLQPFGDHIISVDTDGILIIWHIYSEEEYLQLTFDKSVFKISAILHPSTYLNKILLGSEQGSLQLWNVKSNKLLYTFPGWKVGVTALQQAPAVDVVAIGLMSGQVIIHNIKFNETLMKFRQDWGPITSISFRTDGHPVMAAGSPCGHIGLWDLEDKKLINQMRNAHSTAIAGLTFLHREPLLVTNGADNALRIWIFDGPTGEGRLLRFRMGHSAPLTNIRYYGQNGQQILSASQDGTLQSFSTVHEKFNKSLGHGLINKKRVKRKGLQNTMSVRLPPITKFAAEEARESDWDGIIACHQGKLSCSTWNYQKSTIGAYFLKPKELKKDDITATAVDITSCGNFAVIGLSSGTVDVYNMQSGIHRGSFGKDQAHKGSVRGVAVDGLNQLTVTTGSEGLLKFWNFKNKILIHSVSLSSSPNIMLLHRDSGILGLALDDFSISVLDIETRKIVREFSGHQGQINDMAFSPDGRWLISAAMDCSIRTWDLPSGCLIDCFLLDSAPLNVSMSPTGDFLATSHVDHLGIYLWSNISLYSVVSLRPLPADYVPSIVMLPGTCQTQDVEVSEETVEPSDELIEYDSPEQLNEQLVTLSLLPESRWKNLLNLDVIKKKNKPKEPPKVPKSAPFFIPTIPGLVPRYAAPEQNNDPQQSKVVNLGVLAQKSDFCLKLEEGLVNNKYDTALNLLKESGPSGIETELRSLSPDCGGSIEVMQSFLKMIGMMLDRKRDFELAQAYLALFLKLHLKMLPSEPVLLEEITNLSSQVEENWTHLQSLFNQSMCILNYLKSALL
Chain of UniProt Q9H2U1 (Q9H2U1 whole entry, one chain of several): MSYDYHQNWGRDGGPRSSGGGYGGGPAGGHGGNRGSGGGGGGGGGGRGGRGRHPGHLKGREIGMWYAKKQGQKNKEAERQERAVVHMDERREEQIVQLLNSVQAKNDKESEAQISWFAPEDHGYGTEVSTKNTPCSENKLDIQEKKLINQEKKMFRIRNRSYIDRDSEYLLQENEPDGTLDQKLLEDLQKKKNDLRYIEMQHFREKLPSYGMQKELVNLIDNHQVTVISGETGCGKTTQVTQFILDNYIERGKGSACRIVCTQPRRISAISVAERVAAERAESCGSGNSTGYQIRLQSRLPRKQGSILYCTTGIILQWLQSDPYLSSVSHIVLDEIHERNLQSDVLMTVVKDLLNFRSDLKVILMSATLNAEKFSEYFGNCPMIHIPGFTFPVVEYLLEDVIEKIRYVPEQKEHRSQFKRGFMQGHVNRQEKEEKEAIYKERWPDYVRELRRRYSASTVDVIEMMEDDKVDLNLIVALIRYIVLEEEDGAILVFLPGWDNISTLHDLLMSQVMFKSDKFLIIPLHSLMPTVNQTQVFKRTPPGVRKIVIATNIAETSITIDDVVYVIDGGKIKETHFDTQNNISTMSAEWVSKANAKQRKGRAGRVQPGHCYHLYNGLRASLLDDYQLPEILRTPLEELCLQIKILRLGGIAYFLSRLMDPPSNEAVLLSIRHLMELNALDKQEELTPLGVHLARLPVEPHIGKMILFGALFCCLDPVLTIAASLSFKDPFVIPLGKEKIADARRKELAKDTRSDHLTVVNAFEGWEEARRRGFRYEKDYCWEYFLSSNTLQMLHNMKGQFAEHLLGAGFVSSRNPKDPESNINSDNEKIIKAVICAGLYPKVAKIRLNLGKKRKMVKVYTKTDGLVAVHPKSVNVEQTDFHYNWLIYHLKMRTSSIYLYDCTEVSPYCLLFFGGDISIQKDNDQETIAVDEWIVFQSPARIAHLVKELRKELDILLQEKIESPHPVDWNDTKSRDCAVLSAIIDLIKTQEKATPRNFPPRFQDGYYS
Chain of UniProt O43143 (O43143 whole entry): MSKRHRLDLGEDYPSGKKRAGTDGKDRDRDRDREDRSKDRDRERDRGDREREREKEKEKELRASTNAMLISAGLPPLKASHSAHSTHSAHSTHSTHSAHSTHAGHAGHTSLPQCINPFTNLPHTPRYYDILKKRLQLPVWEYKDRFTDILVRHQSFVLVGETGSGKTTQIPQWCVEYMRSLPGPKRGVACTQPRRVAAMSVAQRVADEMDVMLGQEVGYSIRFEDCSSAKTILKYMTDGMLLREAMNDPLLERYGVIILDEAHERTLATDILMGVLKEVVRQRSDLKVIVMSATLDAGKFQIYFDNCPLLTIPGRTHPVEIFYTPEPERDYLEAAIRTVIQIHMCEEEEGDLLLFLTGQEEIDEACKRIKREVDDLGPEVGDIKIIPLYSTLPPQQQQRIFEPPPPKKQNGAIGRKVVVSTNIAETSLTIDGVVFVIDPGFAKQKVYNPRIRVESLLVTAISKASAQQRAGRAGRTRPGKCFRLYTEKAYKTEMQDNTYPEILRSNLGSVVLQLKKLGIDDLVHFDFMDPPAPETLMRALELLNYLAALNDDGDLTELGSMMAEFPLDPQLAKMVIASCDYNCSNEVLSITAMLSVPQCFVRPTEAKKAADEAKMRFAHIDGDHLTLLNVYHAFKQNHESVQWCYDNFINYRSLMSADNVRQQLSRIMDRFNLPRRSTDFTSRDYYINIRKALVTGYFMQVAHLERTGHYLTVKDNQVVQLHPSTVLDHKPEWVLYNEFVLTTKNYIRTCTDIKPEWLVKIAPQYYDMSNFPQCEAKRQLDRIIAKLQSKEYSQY
Chain of UniProt Q96ER3 (Q96ER3 whole entry, one chain of several): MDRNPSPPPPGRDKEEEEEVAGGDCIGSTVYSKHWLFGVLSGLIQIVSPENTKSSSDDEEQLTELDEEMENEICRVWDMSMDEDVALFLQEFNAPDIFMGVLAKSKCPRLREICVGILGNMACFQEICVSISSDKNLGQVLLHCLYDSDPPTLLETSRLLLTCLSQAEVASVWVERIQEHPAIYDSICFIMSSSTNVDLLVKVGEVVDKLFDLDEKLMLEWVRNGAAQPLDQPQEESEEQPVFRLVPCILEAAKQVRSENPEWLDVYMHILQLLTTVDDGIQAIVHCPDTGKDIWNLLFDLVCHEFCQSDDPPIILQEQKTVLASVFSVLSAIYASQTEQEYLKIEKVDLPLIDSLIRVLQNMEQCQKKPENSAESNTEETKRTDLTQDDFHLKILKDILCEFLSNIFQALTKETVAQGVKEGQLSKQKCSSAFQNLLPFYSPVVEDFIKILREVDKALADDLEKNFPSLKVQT
Chain of UniProt P78537 (P78537 whole entry, one chain of several): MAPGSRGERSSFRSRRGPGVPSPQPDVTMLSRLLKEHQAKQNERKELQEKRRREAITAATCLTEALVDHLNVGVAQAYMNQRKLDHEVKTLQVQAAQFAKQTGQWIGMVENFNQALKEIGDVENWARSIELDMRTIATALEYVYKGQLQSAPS

Target	NP40-soluble protein abundance (concentration: 1mM)	NP40-soluble protein abundance (concentration: 2mM)	NP40-soluble protein abundance (concentration: 4mM)	NP40-soluble protein abundance (concentration: 6mM)	NP40-soluble protein abundance (concentration: 8mM)	NP40-soluble protein abundance (concentration: 10mM)
B4DWF2|Q9UKS7|Q9UKS7-2 (UniProt Q9UKS7)	1.02 ± 0.062	1.03 ± 0.072	1.04 ± 0.061	1.11 ± 0.089	1.1 ± 0.061	1.2 ± 0.066
A0A0A0MTB8|Q8NI36 (UniProt Q8NI36)	1.21 ± 0.057	1.37 ± 0.057	1.68 ± 0.13	1.86 ± 0.23	2.12 ± 0.14	2.17 ± 0.17
H7C0H2|Q96EV2|H0Y3K4 (UniProt Q96EV2)	0.963 ± 0.093	0.942 ± 0.056	0.956 ± 0.086	0.982 ± 0.075	0.958 ± 0.067	0.951 ± 0.059
B7ZBA0|Q8NI27 (UniProt Q8NI27)	1.52 ± 0.091	1.62 ± 0.074	1.89 ± 0.076	2.09 ± 0.2	2.4 ± 0.17	2.4 ± 0.21
UniProt O15379|O15379-2	1 ± 0.019	0.9928 ± 0.0062	0.985 ± 0.04	0.994 ± 0.053	1.04 ± 0.044	1.03 ± 0.065
G3XAG1|Q96ME7|Q96ME7-3 (UniProt Q96ME7)	1.34 ± 0.038	1.407 ± 0.0052	1.58 ± 0.019	1.71 ± 0.061	1.88 ± 0.046	2.06 ± 0.081
MED7 (UniProt O43513)	1.23 ± 0.3	1.17 ± 0.091	1.09 ± 0.056	1.2 ± 0.37	1.23 ± 0.26	1.28 ± 0.34
J9JID7|Q03252 (UniProt Q03252)	1 ± 0.066	0.943 ± 0.063	1.01 ± 0.065	1.06 ± 0.037	1.03 ± 0.047	1.09 ± 0.059
J3QL71|Q96FV2 (UniProt Q96FV2)	0.96 ± 0.029	0.97 ± 0.011	0.98 ± 0.025	0.944 ± 0.019	0.959 ± 0.032	0.984 ± 0.015
K7EIY6|Q9BV68-2 (UniProt Q9BV68)	1 ± 0.15	0.967 ± 0.095	0.991 ± 0.11	1 ± 0.1	0.969 ± 0.034	0.92 ± 0.11
A0A0U1RRK1|F6XEV2|Q9BPX6|Q9BPX6-3|Q9BPX6-2 (UniProt Q9BPX6)	1.01 ± 0.073	1.01 ± 0.045	1.04 ± 0.038	1.05 ± 0.067	1.07 ± 0.066	1.08 ± 0.058
J3KP06|Q8WWI1|Q8WWI1-2|Q8WWI1-3|Q8WWI1-4 (UniProt Q8WWI1)	1.31 ± 0.026	1.41 ± 0.07	1.57 ± 0.067	1.65 ± 0.07	1.77 ± 0.057	1.96 ± 0.042
G8JLQ3|P78537|P78537-2 (UniProt P78537)	0.965 ± 0.12	0.88 ± 0.076	0.834 ± 0.1	0.861 ± 0.12	0.816 ± 0.032	0.702 ± 0.15
H7C5F5|Q9H2U1|Q9H2U1-2 (UniProt Q9H2U1)	0.963 ± 0.068	0.979 ± 0.08	0.987 ± 0.073	1.01 ± 0.1	1.03 ± 0.088	1.02 ± 0.1
DHX15 (UniProt O43143)	1.25 ± 0.079	1.24 ± 0.071	1.24 ± 0.079	1.24 ± 0.1	1.33 ± 0.074	1.29 ± 0.044
H3BPD5|P78549|P78549-2|P78549-3 (UniProt P78549)	1.12 ± 0.16	1.2 ± 0.029	1.3 ± 0.1	1.51 ± 0.2	1.72 ± 0.19	1.89 ± 0.12
B0QY89|Q9Y262 (UniProt Q9Y262)	1.09 ± 0.093	1.25 ± 0.15	1.23 ± 0.075	1.35 ± 0.072	1.6 ± 0.1	1.7 ± 0.12
G5E9W3|Q9UKF6 (UniProt Q9UKF6)	1.09 ± 0.073	1.1 ± 0.029	1.14 ± 0.025	1.11 ± 0.048	1.14 ± 0.029	1.18 ± 0.052
UniProt O14662-2|O14662-4|O14662-5	0.98 ± 0.066	0.94 ± 0.042	0.993 ± 0.044	0.974 ± 0.037	0.983 ± 0.034	0.921 ± 0.068
E9PDF6|O43795 (UniProt O43795)	2.78 ± 0.047	2.71 ± 0.065	2.65 ± 0.15	2.65 ± 0.21	2.82 ± 0.17	2.67 ± 0.12
B7ZC38|Q9NR46 (UniProt Q9NR46)	0.993 ± 0.015	0.977 ± 0.029	0.98 ± 0.033	0.981 ± 0.021	0.988 ± 0.056	0.936 ± 0.039
A0A0A0MTC1|A0A0A0MTR7 (UniProt Q63HN8)	1.15 ± 0.14	1.11 ± 0.096	1.12 ± 0.083	1.03 ± 0.074	1.2 ± 0.049	1.11 ± 0.031
I3L1H5|Q9BZG8 (UniProt Q9BZG8)	0.984 ± 0.17	1.03 ± 0.12	0.987 ± 0.16	0.898 ± 0.12	0.987 ± 0.16	0.917 ± 0.13
E9PL53|J3KND1 (UniProt Q96ER3)	0.966 ± 0.034	0.9715 ± 0.0057	0.951 ± 0.013	0.997 ± 0.019	0.9485 ± 0.0047	0.925 ± 0.011
C9JRD2|C9JXB9|P25686|P25686-2 (UniProt P25686)	0.969 ± 0.038	0.956 ± 0.019	0.956 ± 0.022	0.971 ± 0.06	0.973 ± 0.016	0.977 ± 0.025
PDXK (UniProt O00764)	1.02 ± 0.12	0.987 ± 0.058	1.01 ± 0.066	0.935 ± 0.14	0.989 ± 0.058	0.981 ± 0.051
A0A0G2JPT5|O75943|O75943-2 (UniProt O75943)	1.49 ± 0.28	1.59 ± 0.3	1.62 ± 0.32	1.7 ± 0.33	1.69 ± 0.28	1.65 ± 0.33
C9J381|P20839|P20839-2|P20839-3|P20839-4|P20839-5|P20839-6|P20839-7 (UniProt P20839)	0.999 ± 0.049	0.9672 ± 0.0062	0.933 ± 0.018	0.695 ± 0.051	0.61 ± 0.018	0.581 ± 0.033
E5RG17|Q6P1N9 (UniProt Q6P1N9)	0.989 ± 0.02	0.974 ± 0.013	0.965 ± 0.02	0.963 ± 0.052	0.937 ± 0.019	0.968 ± 0.019
A0A087X176|Q6ZRP7 (UniProt Q6ZRP7)	0.958 ± 0.057	0.983 ± 0.011	0.961 ± 0.028	0.99 ± 0.029	0.953 ± 0.026	0.96 ± 0.037

— the supplement of paper PMC6411743
